Screening results as filed in PubChem BioAssay.
MARV entry inh: qHTS for inhibitors of binding or entry into cells for Marburg Virus | Potency, µM (top dose mostly 37.8 µM), inactives show at the top dose activity change, negative = inhibition, usual class: inhibitors | Marburg virus pseudotyped entry inhibition, cell reporter | 300,000 compounds, 1.8% hits | AID 540276, 2011; calls by dose curve; tested in HEK293 cells; further: potency means the concentration at half of the fitted maximal effect
LASV entry inh: qHTS for Inhibitors of binding or entry into cells for Lassa Virus | Lassa virus pseudotype entry inhibition, cell reporter | Potency, µM (highest dose often 37.9 µM), without a hit: top-dose activity change, negative = inhibition, usual class: inhibitors | 300,000 compounds, 1.2% hits; calls by dose curve; tested in HEK293 cells; further: potency means the concentration at half of the fitted maximal effect; nearly all actives have a fitted effect of over 50% in size
FMDV antiviral: High Throughput Screening for Foot and Mouth Disease Virus Antivirals; FMDV antiviral cell-based qHTS; Potency, µM (top dose mostly 57.9 µM), inactives show at the top dose activity change, negative = inhibition, hits mostly inhibitors; 410,000 compounds, 1.2% hits; AID 1159524, 2015; calls by dose curve; tested in HEK293T cells; further: read-out not given here; potency means the concentration at half of the fitted maximal effect; nearly all actives have a fitted effect of over 45% in size
HCMV antiviral: qHTS Assay for inhibitors of the human cytomegalovirus (HCMV); HFF cells, HCMV-luciferase reporter, 72 h; active compounds read low; activity change, negative = inhibition, % at 57.5 µM; 410,000 compounds, 4.5% hits; in the data active means activity change below about -60%; inconclusive means no clear call, values can overlap the other calls; inactive means above about -39%
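HFF cells seeded 16 h at 37C, treated with compounds, infected with luciferase-reporter HCMV at MOI 1 PFU/cell; luciferase read at 72 h post infection, normalized to buffer-only and Salinomycin controls.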
HCV inhibitor: qHTS Assay for Inhibitors of Hepatitis C Virus (HCV); Huh7.5.1 HCVcc-Cre infection, luciferase reporter, 44 h; Potency, µM (highest dose often 41.8 µM), without a hit: at the top dose activity change, negative = inhibition, usual class: inhibitors; 340,000 compounds, 3.4% hits; AID 651820, 2012; active means well fitted inhibition curve with a large enough effect; inconclusive means small, poorly fitted or top-dose-only effect, or another doubt; inactive means no such curve, though single readings can be large or run the other way; further: potency means the concentration at half of the fitted maximal effect
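Antiviral activity was scored by luciferase reporter output from cells infected with HCVcc-Cre (~0.5 moi) in presence of compound, 44 h infection period, cells seeded 1,000/well 4 h prior.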
Starred values were filed as active, the others as inactive; ? = inconclusive; · = no result given; [ ] = dose if it differs, or a comment. Most compounds without a hit are left out; they make up all but 7.9% or so of the library. On the % scale 0 is the no-effect control and ±100 the full control effect.

SMILES	MARV entry inh	LASV entry inh	FMDV antiviral	HCMV antiviral	HCV inhibitor
CCC1=Nc2cc(C(=O)NCC3CCCO3)ccc2Sc2ccc(Cl)cc21 (stereo unspecified)	·	·	2.7%	0.0	?
Cc1ccc(-n2ncc3c(N4CCCCC4)ncnc32)cc1Cl	·	?	25.1µM*	-88.6*	·
COC(=O)c1cc(OC)c(OC)cc1NC(=O)c1cccc(C)c1	9.4%	-6.0%	-13.2%	?	?
Cc1ccn(CCC(=O)NC2CCCc3c2cnn3-c2cccc(C)c2C)n1 (stereo unspecified)	·	·	-10.7%	?	-8.3%
Oc1ccc(C=NNc2nc3ccccc3s2)c(O)c1	?	?	13.3%	-63.0*	?
Cn1cnc2cnc(Nc3ccc(F)c(Cl)c3)cc21	·	·	·	69.4	·
O=C(CCc1ccc(S(=O)(=O)NC2CCCCC2)cc1)NCc1ccccn1	4.0%	-1.4%	33.3%	11.3	33.5%
Cc1ccc(C(=O)N2CC=C(c3ccccc3)CC2)o1	0.4%[46.1 µM]	-3.2%	1.4%	-36.9	11.2µM*
CCn1c2ccccc2c2cc(/C=N/NC(=O)c3cccc(C)c3)ccc21	?	-26.6%	-10.5%	19.6	?
O=C(c1ccc(N2CCCC2)c([N+](=O)[O-])c1)N1CCN(S(=O)(=O)c2ccccc2)CC1	-6.4%	-22.3%	?	2.5	14.1µM*
Cc1nc2c(C(=O)NCc3ccco3)cnn2c(C)c1Cc1ccc(F)cc1Cl	?	-11.2%	?	-1.2	12.6µM*
Cc1cccc(N2CCN(C(=O)c3ccccn3)CC2C)c1 (stereo unspecified)	-0.9%[46.1 µM]	-15.0%[46.1 µM]	-3.1%	-9.8	17.1%
c1cncc(OC2CCN(Cc3ccc4c(c3)CN(Cc3ccc5c(c3)CCO5)CCO4)CC2)c1	·	·	-24.6%	·	·
Nc1nnnn1/N=C/C(Br)=C/c1ccccc1	5.01µM*	?	14.1µM*	8.9	10µM*
CCN(CC)S(=O)(=O)c1ccc(N2CCOCC2)c(NC(=O)c2cccc3ccccc23)c1	-28.9%	?	0.0%	-22.9	2.7%
COc1ccc(N2CCN(C(=O)CSc3nnc(-c4cc5ccccc5cc4O)n3C)CC2)cc1	-17.8%	-2.1%	25.1µM*	-66.8*	?
COCCn1c(C)cc(O)c(C(c2cccc(F)c2)N2CCN(c3ccccc3)CC2)c1=O (stereo unspecified)	·	22.5%[46.1 µM]	-15.5%	-1.9	·
O=C(c1ccccc1)N1CCN(c2cc(Cl)nc3cc(-c4cccc(Cl)c4)nn23)CC1	·	·	?	-10.0	·
Cc1ccc(NC(=O)C(C)OC(=O)c2ccc(NS(=O)(=O)c3ccc(F)c(F)c3)cc2)cc1 (stereo unspecified)	?	?	?	-37.4	?
CCOC(=O)C(=CNc1ccccc1C)C(=O)OCC	0.7%	22.5%	-27.5%	-22.6	?
CCN1CCN(C(=O)c2ccc(-c3nc4ccccc4s3)s2)CC1	·	·	31.1%	-33.0	?
CN1CCC(n2cnc(-c3ccc(F)cc3)c2-c2ccnc(Nc3ccccc3)n2)CC1	·	15.8µM*	·	·	·
OC(CNc1nc(C(F)(F)F)nc2ccccc12)c1ccccc1 (stereo unspecified)	?	?	-22.4%	-66.0*	?
COc1cc(/C=C/c2ccc(O)cc2)cc(OC)c1	·	·	27.5%	12.6	12.6µM*
OC(c1ccc2c(c1)CN(Cc1c[nH]c3ccccc13)CCO2)c1ccccn1 (stereo unspecified)	·	·	3.0%	·	·
SMILES	MARV entry inh	LASV entry inh	FMDV antiviral	HCMV antiviral	HCV inhibitor
Cc1cc(C)cc(-n2nc(C)cc2N)c1	-9.7%	-10.2%	21.0%	33.3	10µM*
Cn1ncc(SCc2ccccc2)c(Cl)c1=O	?	?	?	-80.0*	-69.1%
CCOc1ccc2nc(N[C@@](NC(C)=O)(C(=O)OC)C(F)(F)F)sc2c1	-6.4%	·	·	·	·
COc1ccc(NC(=O)CN(C)C(=O)C(Sc2ccccc2)c2ccccc2)cc1 (stereo unspecified)	·	·	-27.8%	-71.9*	?
COc1cc([C@@H]2C[C@H]3CN(c4ccccc4)C(=O)[C@]34CCCN24)cc(OC)c1OC	·	·	-9.5%	?	-27.4%
CC12C=C(/C=C/c3ccc(Br)cc3)C(C)(C1)C(c1ccc(Br)cc1)CC2=O (stereo unspecified)	-25.8%[14.2 µM]	·	·	·	·
